Laboratory results: PubChem BioAssay (NCI)
About 83,000 compounds went through this panel and 20% of them were active in at least one assay; those are over-represented in the sample as a whole.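 In brief: 96-well plates, 48 h treatment, single concentration, percent growth endpoint.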 Values without a mark were called inactive. Active and inactive are the calls of the source. How the source made its calls: active means growth percent below 10; inactive means the rest.

Tested on: CCRF-CEM leukemia
Experiment: NCI-60 one-dose screen, 48 h (100 = growth as untreated, 0 = no growth, -100 = all killed)
Details: 10 µM unless noted

Compound	growth
O=C1/C(=C/c2ccc(F)cc2)CN(C(=O)CCN2CCC(=NO)CC2)C/C1=C\c1ccc(F)cc1	-18.3% (active)
CC/C=C\C[C@H](O)C/C=C1/C(=O)C=C[C@@H]1C/C=C\CCCC(N)=O	-4.33% (active)
CC/C=C\C[C@H](F)C/C=C1/C(=O)C=C[C@@H]1C/C=C\CCCC(=O)OC	-21.4% (active)
Nc1nc2c(c3ncccc13)C(c1ccc(Cl)c(Cl)c1)Cc1ncccc1-2 (centres undefined)	2.45% (active)
Cn1c(=O)c2c(ncn2CC[N+](C)(C)C)n(C)c1=O	109%
O=C(O)c1cccc2c1-c1ccccc1C2=O	84.2%
CCOC(=O)C(C#N)C1CCCCC1 (centres undefined)	87.2%
CCCCNP1(NCCCC)=NP(NCCCC)(NCCCC)=NP(NCCCC)(NCCCC)=NP(NCCCC)(NCCCC)=N1	-16.8% (active)
CC(=O)C1=C(O)C=C2Oc3c(C(=O)/C=C/c4cc(C(F)(F)F)cc(C(F)(F)F)c4)c(O)c(C)c(O)c3[C@]2(C)C1=O	-18.1% (active)
COc1ccc(OCC(=O)Nc2ccc(-c3nc4ccccc4s3)cc2C)cc1	89.6%
CCCCCCCCCC(=O)Oc1ccc(/C(=C(/C)c2ccccc2)c2ccc(OCCN3CCCC3)cc2)cc1	13.1%
COc1cccc(-c2nc3sccn3c2-c2ccnc(NCCCNS(=O)(=O)c3ccc(Cl)cc3)c2)c1	23.2%
CC/C=C\C[C@H](O)C/C=C1/C(=O)C=C[C@@H]1C/C=C\CCCC(=O)NC	-14.6% (active)
COc1cccc(/C=C\C(=O)c2ccccc2)c1	25.2%
